Assay results: PubChem BioAssay AID1159580 (chemical genetic matrix, 2015)
Where “and” joins values, the source holds several entries; their conditions need not be identical. Identical values can stand only once. The campaign covered roughly 5,500 compounds. About 2,000 (36%) were called active. About 18% were inconclusive and are not listed. Rule as the data show it: active = normalized growth mostly below about 0.91 (no sharp cut-off); inconclusive = no clear call, values can overlap the other calls; inactive = mostly above about 0.92. The list shows a part of the results.

Assay: chemical genetic growth profiling, strain panel (AID 1159580);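 also: tested at 20 µM; growth read once vehicle control cultures reached saturation at 30 °C; 1 = growth at the plate median or of vehicle wells; lower values mean less growth of the strain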
Conditions: S. cerevisiae deletion strains, growth OD

Measured: normalized growth

CCCN(CCC)C(=O)C(CCC(=O)O)NC(=O)c1ccccc1 (stereo not given)
inactive: locus YAL013W, strain DEP1, hits give low values 0.996 and 1.01 | locus YAL021C, strain ccr4, hits give low values 0.98 | locus YAL026C, strain drs2, hits give low values 0.987 | locus YAL030W, strain snc1, hits give low values 1 | locus YAL040C, strain CLN3, hits give low values 1 | locus YBL061C, strain skt5, hits give low values 0.983 | locus YBR009C, strain hhf1, hits give low values 0.992 | locus YBR021W, strain FUR4, hits give low values 1.01 | locus YBR023C, strain chs3, hits give low values 0.992 | locus YBR171W, strain sec66, hits give low values 0.98 | locus YBR229C, strain ROT2, hits give low values 0.999 | locus YBR231C, strain swc5, hits give low values 0.979 | locus YBR279W, strain paf1, hits give low values 0.979 | locus YCL011C, strain gbp2, hits give low values 0.983 | locus YCL016C, strain dcc1, hits give low values 1.01 | locus YCL029C, strain bik1, hits give low values 0.985 | locus YCL061C, strain MRC1 (second series), hits give low values 1 | locus YCL061C, strain MRC1, hits give low values 0.994 | locus YCL069W, strain vba3, hits give low values 0.996 | locus YCR088W, strain abp1, hits give low values 0.98 | locus YDL005C, strain med2, hits give low values 0.99 | locus YDL035C, strain GPR1, hits give low values 1.02 | locus YDL040C, strain nat1, hits give low values 0.993 | locus YDL074C, strain BRE1, hits give low values 0.987 | locus YDL101C, strain DUN1, hits give low values 0.994 | locus YDL134C, strain PPH21, hits give low values 0.996 | locus YDL185W, strain tfp1, hits give low values 0.958 | locus YDL192W, strain arf1, hits give low values 0.979 | locus YDR001C, strain nth1, hits give low values 0.973 | locus YDR069C, strain doa4, hits give low values 0.993 | locus YDR101C, strain arx1, hits give low values 0.994 | locus YDR137W, strain rgp1, hits give low values 1.02 | locus YDR150W, strain NUM1, hits give low values 0.991 and 0.999 | locus YDR159W, strain sac3, hits give low values 0.935 | locus YDR162C, strain NBP2, hits give low values 1 | locus YDR195W, strain ref2 1.02 | locus YDR297W, strain sur2, hits give low values 0.987 | locus YDR318W, strain mcm21, hits give low values 0.994 | locus YDR334W, strain swr1, hits give low values 0.962 | locus YDR335W, strain msn5, hits give low values 0.981 | locus YDR363W, strain ESC2, hits give low values 1.01 | locus YDR388W, hits give low values 1 | locus YDR392W, strain spt3, hits give low values 0.986 | locus YDR502C, strain sam2, hits give low values 1.01 | locus YEL003W, strain gim4, hits give low values 0.997 | locus YEL037C, strain rad23, hits give low values 0.982 | locus YEL061C, strain CIN8 (second series), hits give low values 0.965 | locus YEL061C, strain CIN8, hits give low values 0.992 | locus YER002W, strain NOP16, hits give low values 0.986 | locus YER015W, strain faa2, hits give low values 0.989 | locus YER016W, strain bim1, hits give low values 0.992 | locus YER110C, hits give low values 0.991 | locus YER111C, strain swi4, hits give low values 0.996 | locus YER155C, strain BEM2 (second series), hits give low values 0.985 | locus YER155C, strain BEM2, hits give low values 1 | locus YER167W, strain BCK2, hits give low values 0.993 | locus YFR010W, strain ubp6, hits give low values 0.982 | locus YGL078C, strain dbp3, hits give low values 0.996 | locus YGL086W, strain mad1, hits give low values 1.01 | locus YGL167C, strain pmr1, hits give low values 0.986 | locus YGL173C, strain kem1, hits give low values 0.982 | locus YGL227W, strain vid30, hits give low values 0.986 | locus YGL240W, strain doc1, hits give low values 0.987 | locus YGL248W, strain PDE1, hits give low values 1.01 | locus YGL253W, strain hxk2, hits give low values 0.982 | locus YGR078C, strain PAC10, hits give low values 0.984 and 1.01 | locus YGR135W, strain pre9, hits give low values 0.989 | locus YGR229C, strain SMI1, hits give low values 1.02 | locus YGR252W, strain gcn5, hits give low values 1.13 | locus YHR013C, strain ard1, hits give low values 1.01 | locus YHR027C, strain rpn1, hits give low values 0.982 | locus YHR030C, strain SLT2, hits give low values 0.992 | locus YHR079C, strain IRE1 (second series), hits give low values 0.991 | locus YHR079C, strain IRE1, hits give low values 0.979 | locus YHR094C, strain hxt1, hits give low values 0.943 | locus YHR129C, strain ARP1, hits give low values 0.998 | locus YHR142W, strain chs7, hits give low values 0.977 | locus YHR200W, strain rpn10, hits give low values 0.989 | locus YIL066C, strain RNR3, hits give low values 0.994 | locus YIL073C, strain SPO22, hits give low values 0.93 | locus YIL125W, strain kgd1, hits give low values 0.985 | locus YIR030C, strain dcg1, hits give low values 0.988 | locus YJL092W, strain hpr5, hits give low values 0.997 | locus YJL095W, strain BCK1 (second series), hits give low values 0.968 | locus YJL095W, strain BCK1, hits give low values 0.968 and 0.993 | locus YJL115W, strain asf1, hits give low values 0.99 | locus YJL129C, strain trk1, hits give low values 0.968 | locus YJL134W, strain LCB3, hits give low values 1 | locus YJL154C, strain vps35, hits give low values 0.962 | locus YJL164C, strain tpk1, hits give low values 1 | locus YJL166W, strain qcr8, hits give low values 0.983 | locus YJL168C, strain set2, hits give low values 0.985 | locus YJL187C, strain SWE1 (second series), hits give low values 0.982 | locus YJR043C, strain POL32, hits give low values 0.985 | locus YJR066W, strain TOR1, hits give low values 0.926
